Experimental data as given in the supplement of paper PMC3334620.
Whole data set: some 33,000 sequences, median “E-score (-0.5 to 0.5)” near -0.032, cut for the highest 2% near 0.36. The list comes from a sample in which the highest values are over-represented; it also holds similar and randomly drawn sequences.

molecular target: T1, Sko1 (UniProt Q02100); experiment: PBM E-score (8-mer binding enrichment) (E-score (-0.5 to 0.5)); higher = stronger / more preferred TF binding; conditions: protein concentration: 200 nM; construct: GST-full length
T1 sequence: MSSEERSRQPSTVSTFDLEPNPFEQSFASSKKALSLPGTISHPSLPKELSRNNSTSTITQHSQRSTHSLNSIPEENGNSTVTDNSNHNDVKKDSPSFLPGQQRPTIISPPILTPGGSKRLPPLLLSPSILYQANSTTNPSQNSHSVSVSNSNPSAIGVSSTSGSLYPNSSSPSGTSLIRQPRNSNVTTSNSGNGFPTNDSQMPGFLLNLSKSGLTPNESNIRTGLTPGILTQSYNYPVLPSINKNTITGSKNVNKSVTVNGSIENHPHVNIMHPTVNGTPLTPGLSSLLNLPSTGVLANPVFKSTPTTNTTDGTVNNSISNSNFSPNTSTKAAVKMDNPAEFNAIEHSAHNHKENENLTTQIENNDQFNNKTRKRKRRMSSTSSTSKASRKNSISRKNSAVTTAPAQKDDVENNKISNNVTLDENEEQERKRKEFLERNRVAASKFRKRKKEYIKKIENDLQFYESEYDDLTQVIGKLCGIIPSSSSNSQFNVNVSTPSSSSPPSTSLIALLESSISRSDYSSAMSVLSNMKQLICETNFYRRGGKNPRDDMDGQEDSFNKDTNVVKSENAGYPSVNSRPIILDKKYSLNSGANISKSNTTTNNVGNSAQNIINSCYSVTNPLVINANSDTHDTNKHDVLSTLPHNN
Outline: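 PURExpress in vitro transcription/translation supplied GST-tagged yeast transcription factors, either full-length or DNA-binding domain. Applied at about 100-200 nM to universal all-10-mer Agilent arrays double-stranded by primer extension, the bound protein was detected with fluorescent anti-GST. E-scores, modified Wilcoxon-Mann-Whitney statistics, were given by the Universal PBM Analysis Suite to ungapped eight-base words pooled with their reverse complements after masliner normalisation.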

Point of comparison: ATCGTCTC, “PBM E-score” value -0.0603. Against it:
- AGAATCCC — higher, -0.0186
- GTAGTTGA — higher, 0.173
- CTTCTACC — lower, -0.3
- TAATGCAA — higher, 0.0655
- ATTCACTG — higher, 0.0188
- ACTTTCGG — higher, 0.0182
- TAGGGGGA — lower, -0.251
- CGCTATGC — higher, 0.147
- TCAAGTGA — higher, 0.087
- ATCGCTAG — higher, -0.0122
- CTAGTTAC — higher, 0.099
- CATTGAGG — higher, -0.021
- CAGGCTCC — lower, -0.335
- CTATGTCA — higher, 0.338
- GTATGTCA — higher, 0.398
- ATATGTCA — higher, 0.339
- ATTTTACC — higher, 0.252
- CATTTACC — higher, 0.129
- CCTTTACG — higher, 0.278
- CATTTACA — higher, 0.103
- ACTTTACA — higher, 0.158
- CATTTACG — higher, 0.369
- AATTTACG — higher, 0.332
- ATTTTACG — higher, 0.383
- ACTTTACG — higher, 0.379
- ATAGCGGA — lower, -0.0894
- AGGTTGTA — higher, 0.15
- GTCCAGTA — lower, -0.0738
- AGCGCGAA — higher, 0.13
- AGTCATAA — higher, 0.0121
- CGTCATAC — higher, 0.486
- CCTCATAG — higher, 0.1
- CGTCATAG — higher, 0.483
- CGTCATAA — higher, 0.487
- GGTCATAC — higher, 0.021
- AGTCATAC — higher, 0.262
- TGTCATAA — higher, 0.325
- AGTCATAG — higher, -0.0111
- GTAACTGA — higher, 0.126
- CCAGTGGG — lower, -0.107
- ATCCACGC — lower, -0.0735
- GTAACCTA — higher, 0.192
- CCAAAACG — higher, 0.171
- AACCCGTG — lower, -0.216
- AGATGACA — higher, 0.256
- AGATGACC — lower, -0.0804
- CGATGACA — higher, 0.283
- CGATGACG — higher, 0.482
- CGATGACC — higher, 0.0462
- AGATGACG — higher, 0.476
- CAACTTAC — higher, 0.0405
- AGCGAAAC — higher, 0.163
- GGACCGCC — lower, -0.415
- GGACCATA — lower, -0.148
- GGCCCAAC — lower, -0.146
- ACGTTAGA — higher, 0.265
- AGAGATGG — higher, -0.0345
- GCCGTCAC — higher, 0.166
- ATCGTCAC — higher, 0.385
- GTCGTCAA — higher, 0.239
- ATCGTCGC — higher, 0.0155
- CGCGTCAA — higher, 0.34
- GTCGTCAC — higher, 0.41
- CTCGTCAG — higher, 0.176
- CTCGTCAC — higher, 0.38
- CGCGTCAG — higher, 0.222
- CTCGTCAA — higher, 0.0618
- CGCGTCAC — higher, 0.41
- ACCTCCAA — lower, -0.189
- CGCAGTAC — higher, 0.118
- ACTACTGC — lower, -0.0692
- AAACCTAG — higher, -0.0586
- GACCACAA — lower, -0.165
- AACTCGAG — higher, -0.00786
- CATTTTCC — higher, 0.122
- CCGGACTC — lower, -0.16
- GCGGACGC — higher, -0.0227
- AGGGTACT — lower, -0.236
- TCACAACA — higher, 0.251
- ACTTAAGC — higher, 0.032
- AGCGTCAG — higher, 0.154
- ATCGTCAA — higher, 0.287
- ACCGTCAG — higher, -0.0341
- ACCGTCAT — higher, 0.378
- AGCGTCAA — higher, 0.166
- ATCGTCAG — higher, 0.263
- ATCGTCAT — higher, 0.469
- AGCGTCAT — higher, 0.445
- ACCGTCAA — higher, 0.00527
- CCTTAAAA — higher, 0.101
- GTGAATGA — higher, 0.231
- GGGCCAGA — lower, -0.278
- GGAGCTAC — lower, -0.112
- CGCTAGCG — lower, -0.26
- CGGAGAGA — lower, -0.15
- CTCCAAGA — lower, -0.189
- ATTCTAGG — higher, 0.0401
- AGTCGCGG — lower, -0.312
- GCAAACGA — higher, 0.136
- TAGCTACA — higher, 0.13
- GGATTCTA — lower, -0.0972
- TCATTGAA — higher, 0.146
- CATCATGG — higher, 0.132
- CATCATAA — higher, 0.299
- AATCATAG — higher, 0.126
- CATCATAG — higher, 0.361
- AATCATAC — higher, 0.253
- CATCATAC — higher, 0.377
- ATAAATAC — higher, 0.23
- CGATGGAA — higher, 0.106
- AAACAATC — higher, 0.0366
- ACAGGTTC — lower, -0.291
- ACGGTTTG — lower, -0.104
- GACCTAGA — higher, 0.0106
- ACGTATGA — higher, 0.473
- CCGTATGA — higher, 0.135
- AGGTATGC — higher, 0.118
- AAGTATGG — higher, 0.023
- ACGTATGC — higher, 0.458
- ATGTATGG — higher, 0.0987
- CCGTATGC — lower, -0.0726
- ACGTATGG — higher, 0.441
- GCGTATGA — higher, 0.337
- ACTCTCTG — lower, -0.135
- CTCGCAAG — higher, 0.0771
- CAGCACCG — lower, -0.198
- AAGAGCAT — higher, 0.0596
- AAAGGTGA — lower, -0.09
- CATTGTTA — higher, 0.108
- GTTCTTTA — higher, 0.175
- GTTACGGA — higher, 0.0875
- CTTACGGC — lower, -0.277
- CTTACGTC — higher, 0.459
- CTTAGGTC — higher, 0.0974
- GTTACGTA — higher, 0.483
- CTTACGTA — higher, 0.489
- CTTACTTA — higher, 0.0934
- CTTACGGA — higher, 0.0115
- GTTACTGA — higher, 0.173
- GGTTGCCA — lower, -0.215
- CCCTGATA — lower, -0.149
- ATCACTGG — higher, 0.0306
- CATATCCA — lower, -0.129
- ACCGTTCC — lower, -0.0907
- GCGCCACC — lower, -0.291
- ATACGTGG — higher, 0.429
- GAACGTGA — higher, 0.175
- ATACGTGC — higher, 0.406
- ATACGTGA — higher, 0.426
- AAACGTGA — higher, 0.308
- CTACGTGC — higher, 0.354
- AAACGTGG — higher, 0.213
- AGACGTGG — higher, 0.203
- GTACGTGA — higher, 0.416
- AGACGTGA — higher, 0.312
- GGACGTGA — higher, 0.181
- AGACGTGC — higher, 0.241
- CAGTCTTC — lower, -0.187
- AGCCGAAT — lower, -0.104
- AGCCTTTA — higher, 0.0785
- CTGGTGGA — lower, -0.185
- CTACGTGA — higher, 0.404
- CTTCGTGA — higher, 0.186
- CTACGCGA — higher, 0.167
- AGTCAGAA — higher, -0.0299
- CGTCAGAA — higher, 0.37
- GGTCAAAA — higher, 0.096
- AGTCAGAC — lower, -0.203
- CGTCAAAC — higher, 0.253
- CGTCAGAC — higher, 0.394
- CCTCAGAG — lower, -0.374
